Test results from PubChem BioAssay AID1259354 (Paczesny and Yang Labs, IUPUI and University of Michigan, 2018).
Hit rate of the full screen: of about 78,000 compounds, about 1,800 (2.3%) were called active. Another 27% or so got no clear call; they are omitted. No stated cut-off is given here; in the data, active means inhibition above about 30%; inconclusive means mostly about 10% to 28%; inactive means weaker than that. For the sample, actives were picked, then their nearest neighbours and some compounds at random.

What follows are compounds tested against Interleukin-1 receptor-like 1 (Homo sapiens) (UniProt Q01638) (assay: inhibitors of human ST2 (IL1RL1) binding to IL-33, primary screen, biochemical, AlphaLISA (AID 1259354)). Conditions: AlphaLISA ST2-Fc/biotin-IL-33 interaction, 1 h; at 17 µM, active compounds read high.
Sequence of Interleukin-1 receptor-like 1 (Homo sapiens) (Q01638 whole entry, looked up): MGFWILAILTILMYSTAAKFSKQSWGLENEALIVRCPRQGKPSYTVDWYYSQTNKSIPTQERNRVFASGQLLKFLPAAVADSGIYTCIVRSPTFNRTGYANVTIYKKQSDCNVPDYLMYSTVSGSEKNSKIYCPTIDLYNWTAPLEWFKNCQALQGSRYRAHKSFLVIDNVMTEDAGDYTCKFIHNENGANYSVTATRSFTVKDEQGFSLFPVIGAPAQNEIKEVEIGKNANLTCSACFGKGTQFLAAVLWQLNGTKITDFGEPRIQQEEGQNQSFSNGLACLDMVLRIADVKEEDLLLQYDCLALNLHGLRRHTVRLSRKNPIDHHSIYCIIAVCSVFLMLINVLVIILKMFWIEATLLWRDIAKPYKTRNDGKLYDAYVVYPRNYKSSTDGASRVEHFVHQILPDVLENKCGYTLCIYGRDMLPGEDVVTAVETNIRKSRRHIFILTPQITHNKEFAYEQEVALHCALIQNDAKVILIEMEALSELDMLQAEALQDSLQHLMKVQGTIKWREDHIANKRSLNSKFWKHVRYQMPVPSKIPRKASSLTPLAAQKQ
`O=C(c1ccccc1F)N1CCc2c(c(C(=O)N3CCOCC3)nn2CCCc2ccccc2)C1` was tested, and the inhibition was “inactive”. For `c1cc(-c2nc3ccncc3[nH]2)ccn1`, the inhibition was “inactive”. `COc1cccc(N2CCN(S(=O)(=O)c3ccc4c(c3)c(=O)n(C)c(=O)n4C)CC2)c1` was tested, and the inhibition was “inactive”. `CC1=C(C(N)=O)C(c2ccccc2Cl)n2ncnc2N1` (configuration not stated) was tested, and the inhibition was “inactive”. `COc1ccc(N2CCN(Cc3nc4c(c(=O)[nH]c(=O)n4C)n3CCCO)CC2)cc1` was tested, and the inhibition was “inactive”. With `COc1ccc(C2=NN(C(C)=O)C(c3cc(OC)ccc3OC)C2)cc1` (configuration not stated) the inhibition was “inactive”. In the case of `Cc1cc(C)c(C#N)c(SCC(=O)c2ccc3c(c2)OCO3)n1`, the inhibition is reported as “inactive”. For `CCOc1ccc(Sc2cc(C(=O)NC3CC3)c3ccccc3n2)cc1`, the inhibition was “inactive”. With `O=C(CN1CCCN(Cc2ccccc2)S1(=O)=O)NCCc1ccccc1` the inhibition was “inactive”. With `CCN(CC)C(=O)[C@@H]1C[C@H](n2cc(Cn3c(C)nc4ccccc43)nn2)CN1` the inhibition was “inactive”. `N/C(=N/OC(=O)c1ccc2c(c1)OCO2)c1ccc(Cl)cc1` was tested, and the inhibition was “inactive”. For `Cc1nn(C(=O)c2cccnc2)c(C)c1Sc1ccc(Cl)cc1`, the inhibition was “inactive”. In the case of `COCCO[C@H]1[C@H](NC(=O)C(C)C)c2ccccc2C12CCN(C(=O)c1cc(C(C)C)on1)CC2`, the inhibition is reported as “inactive”. In the case of `O=C1CCCN1C1CCN(Cc2nnc(C3CC3)o2)CC1`, the inhibition is reported as “inactive”. With `Cc1cc(Cl)ccc1NC(=O)COc1ccc([N+](=O)[O-])cc1` the inhibition was “inactive”. For `CSCCC(NS(=O)(=O)c1cccc2nsnc12)C(=O)O` (configuration not stated), the inhibition was “inactive”. With `CC(C)c1ccc(C(=O)NC2CC2)cc1` the inhibition was “inactive”. For `O=C(c1cccc(-c2ncc[nH]2)c1)N1Cc2cnn(CCO)c2C1`, the inhibition was “inactive”. With `COc1ccccc1OCCNC(=O)c1ccccc1O` the inhibition was “inactive”. For `N#C/C(=C\c1ccc(-c2cccc([N+](=O)[O-])c2)o1)C(=O)Nc1cccc(C(F)(F)F)c1`, the inhibition was 30% (active). `CCn1c(C)csc1=Nc1cccc(C(F)(F)F)c1` was tested, and the inhibition was “inactive”. For `CCCCNC(=O)CNC(=O)Cn1ccc2ccccc2c1=O`, the inhibition was “inactive”. For `CCOc1ccc(S(=O)(=O)N=C2C=C(Nc3ccc(C)cc3)C(=O)c3ccccc32)cc1`, the inhibition was 91% (active). `C=CCOc1ccc(C2C(C(=O)OCC(C)C)=C(C)N=C3SCCC(=O)N32)cc1` (configuration not stated) was tested, and the inhibition was “inactive”. With `CC(C)NC(=O)C(CCO)NC(C)C` (configuration not stated) the inhibition was “inactive”. For `CCC(=O)Nc1ccc(Nc2nc(C)cc(Nc3ccc(OC)cc3)n2)cc1`, the inhibition was “inactive”. In the case of `CCOC(=O)c1c(C)n(C)c2ccc(OC(=O)c3ccc(OC)cc3)cc12`, the inhibition is reported as “inactive”. `CCOc1ccc(C(=O)NC2CC(=O)N(c3ccc(OCC)cc3)C2)cc1` (configuration not stated) was tested, and the inhibition was “inactive”. For `COc1ccc(NC(=O)Cn2cnc3scc(-c4ccccc4)c3c2=O)cc1Cl`, the inhibition was “inactive”. `CC1(c2ccccc2NC(=O)c2ccc([N+](=O)[O-])cc2)CC1` was tested, and the inhibition was 30% (active). For `COc1ccc(Br)cc1C(=O)Nc1cccc(Cl)c1`, the inhibition was “inactive”. `COc1ccc(C2=NN3COc4ccc(Cl)cc4C3C2)cc1` (configuration not stated) was tested, and the inhibition was “inactive”. With `Cc1cccc(C)c1NC(=O)c1ccc(F)cc1` the inhibition was “inactive”. For `C/C(=C/c1nsc(Nc2ccc(Cl)cc2)n1)NC1CC(C)(C)NC(C)(C)C1`, the inhibition was “inactive”. With `CN(C)CCCNc1c2c(c(C#N)c3nc4ccccc4n13)CCC2` the inhibition was 51% (active). `Cc1ccccc1CC1(C(=O)O)CCCN(c2cc(C3CC3)ncn2)C1` (configuration not stated) was tested, and the inhibition was “inactive”. With `COc1cccc(-c2ncnn2-c2sc3c(c2C#N)CCCCC3)c1` the inhibition was 65% (active). In the case of `O=C(CSC1=Nc2ccccc2C2=NC(Cc3ccccc3)C(=O)N12)NC1CCCCC1` (configuration not stated), the inhibition is reported as “inactive”. In the case of `CS(=O)(=O)n1nnc2ccccc21`, the inhibition is reported as “inactive”. For `O=C(NC1CCCCCCC1)c1cccs1`, the inhibition was “inactive”. For `O=C(O)c1cccc(N=Cc2nc(-c3ccc(Br)cc3)oc2O)c1`, the inhibition was “inactive”. For `N#Cc1c(-n2ncnc2-c2ccccc2)sc2c1CCCC2`, the inhibition was 31% (active). `COc1ccccc1C(=O)N/C(=C/c1ccc2c(c1)OCO2)C(=O)Nc1cccc(C(=O)O)c1` was tested, and the inhibition was 39% (active). `CCCOc1ccc(CC(=O)O)cc1OC` was tested, and the inhibition was “inactive”. In the case of `COc1ccc(N=Cc2ccc3ncccc3c2)cc1`, the inhibition is reported as “inactive”. With `CCC(C(=O)NCc1ccccc1Cl)c1ccccc1` (configuration not stated) the inhibition was “inactive”. In the case of `COc1ccc(-c2csc(/C(C#N)=C\c3cccnc3)n2)cc1`, the inhibition is reported as 31% (active). `CCSc1nnc(NC(=O)Nc2ccc(Cl)cc2)s1` was tested, and the inhibition was “inactive”. With `Cc1nn(-c2ccccn2)c2c1C(=O)/C(=C/Nc1cccc(C(F)(F)F)c1)CC2` the inhibition was 35% (active). With `Fc1ccccc1CSc1nnc2c(n1)OC(c1cccnc1)Nc1ccccc1-2` (configuration not stated) the inhibition was “inactive”. `COc1ccc(C2CC(c3ccc([N+](=O)[O-])cc3)=NN2)cc1` (configuration not stated) was tested, and the inhibition was 30% (active). With `O=C(C(NS(=O)(=O)c1cccs1)c1ccccc1)N1CCc2ccccc21` (configuration not stated) the inhibition was “inactive”. With `CCc1ccc(S(=O)(=O)N=C2C=C(Br)C(=O)c3ccccc32)cc1` the inhibition was 36% (active). For `O=[N+]([O-])c1cnc(N2CCN(Cc3ccccc3)CC2)c([N+](=O)[O-])c1`, the inhibition was 30% (active). `CC(CN1CCN(C)C2(CCN(C(=O)c3ccco3)CC2)C1)c1ccccc1` (configuration not stated) was tested, and the inhibition was 30% (active). With `N#Cc1nc(COc2ccc(Cl)cc2)oc1N1CCCC1` the inhibition was 73% (active). With `O=C(C1CCCN(Cc2c[nH]c3ccccc23)C1)N1CCCCCC1` (configuration not stated) the inhibition was “inactive”. `CCc1c(-c2ccccc2)nc2ccccc2c1C(=O)NCC1CCCO1` (configuration not stated) was tested, and the inhibition was “inactive”. `C=CCn1c(=O)c2c(nc3n2CCN3c2ccc(C)cc2)n(C)c1=O` was tested, and the inhibition was “inactive”. For `O=S(=O)(Nc1ccccc1Br)c1ccccc1`, the inhibition was “inactive”. In the case of `O=C(Nc1c(-c2ccc(F)cc2)nc2ccccn12)c1cccc(F)c1`, the inhibition is reported as “inactive”. `COc1ccc(CCNS(=O)(=O)c2cccc3cccnc23)cc1OC` was tested, and the inhibition was “inactive”. In the case of `CC1CC(C)CN(C2CC(=O)N(c3ccc(Br)cc3Br)C2=O)C1` (configuration not stated), the inhibition is reported as “inactive”. With `Cc1ccncc1C(=O)N1CCC(=O)N(CC2CC2)C(C(C)C)C1` (configuration not stated) the inhibition was “inactive”. `COc1ccc(C2NC(=O)N(C)C(C)=C2[N+](=O)[O-])cc1` (configuration not stated) was tested, and the inhibition was “inactive”. In the case of `CCOc1ccc(Cn2c(CNS(=O)(=O)c3cnn(C(F)F)c3C)nc3cccnc32)cc1`, the inhibition is reported as “inactive”. For `CC1CN(C2CC(=O)N(c3ccc(Br)cc3Br)C2=O)CC(C)O1` (configuration not stated), the inhibition was “inactive”.
